Measured values from PubChem BioAssay AID1159580 (chemical genetic matrix, 2015).
About 2,000 (36%) of roughly 5,500 compounds were called active. Inconclusive results (about 18%) are left out. Cut-off read from the data, not from the text of the source: active = normalized growth mostly below about 0.91 (no sharp cut-off); inconclusive = no clear call, values can overlap the other calls; inactive = mostly above about 0.92. The list shows a part of the results.

Test: chemical genetic growth profiling, strain panel (AID 1159580);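 note: tested at 20 µM; growth read once vehicle control cultures reached saturation at 30 °C; 1 = growth at the plate median or of vehicle wells; lower values mean less growth of the strain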
Conditions: S. cerevisiae deletion strains, growth OD

Measured: normalized growth

O=C(Oc1cccc2cccnc12)c1ccccc1
active: locus YAL030W, strain snc1, stronger effect = lower value 0.928 | locus YDR137W, strain rgp1, stronger effect = lower value 0.688 | locus YDR392W, strain spt3, stronger effect = lower value 0.601 | locus YHR013C, strain ard1, stronger effect = lower value 0.623 | locus YLL026W, stronger effect = lower value 0.925 | locus YLR262C, strain YPT6 (second series), stronger effect = lower value 0.776 | locus YLR320W, strain mms22, stronger effect = lower value 0.875 | locus YMR058W, strain fet3, stronger effect = lower value 0.897 | locus YNL071W, strain lat1, stronger effect = lower value 0.875 | locus YOR070C, strain gyp1, stronger effect = lower value 0.0944 | locus YOR270C, strain vph1, stronger effect = lower value 0.414 | locus YPL078C, strain atp4, stronger effect = lower value 0.878 | locus YPL106C, strain sse1, stronger effect = lower value 0.732
inactive: locus YAL021C, strain ccr4, stronger effect = lower value 0.962 | locus YAL026C, strain drs2, stronger effect = lower value 0.921 | locus YBL061C, strain skt5, stronger effect = lower value 0.951 | locus YBR009C, strain hhf1, stronger effect = lower value 0.956 | locus YBR023C, strain chs3, stronger effect = lower value 0.956 | locus YBR171W, strain sec66, stronger effect = lower value 0.917 | locus YBR231C, strain swc5, stronger effect = lower value 0.995 | locus YBR279W, strain paf1, stronger effect = lower value 0.957 | locus YCL011C, strain gbp2, stronger effect = lower value 0.959 | locus YCL016C, strain dcc1, stronger effect = lower value 0.952 | locus YCL061C, strain MRC1, stronger effect = lower value 0.967 | locus YCL069W, strain vba3, stronger effect = lower value 0.948 | locus YCR088W, strain abp1, stronger effect = lower value 0.936 | locus YDL005C, strain med2, stronger effect = lower value 0.962 | locus YDL040C, strain nat1, stronger effect = lower value 0.951 | locus YDR001C, strain nth1, stronger effect = lower value 0.936 | locus YDR069C, strain doa4, stronger effect = lower value 0.953 | locus YDR159W, strain sac3, stronger effect = lower value 0.971 | locus YDR195W, strain ref2 1.12 | locus YDR297W, strain sur2, stronger effect = lower value 0.937 | locus YDR334W, strain swr1, stronger effect = lower value 0.921 | locus YDR335W, strain msn5, stronger effect = lower value 0.938 | locus YEL003W, strain gim4, stronger effect = lower value 0.94 | locus YEL037C, strain rad23, stronger effect = lower value 0.961 | locus YEL061C, strain CIN8 (second series), stronger effect = lower value 0.943 | locus YER015W, strain faa2, stronger effect = lower value 0.965 | locus YER016W, strain bim1, stronger effect = lower value 0.96 | locus YER111C, strain swi4, stronger effect = lower value 0.955 | locus YER155C, strain BEM2 (second series), stronger effect = lower value 0.89 | locus YFR010W, strain ubp6, stronger effect = lower value 0.951 | locus YGL167C, strain pmr1, stronger effect = lower value 0.927 | locus YGL173C, strain kem1, stronger effect = lower value 0.908 | locus YGL227W, strain vid30, stronger effect = lower value 0.939 | locus YGL240W, strain doc1, stronger effect = lower value 0.93 | locus YGL253W, strain hxk2, stronger effect = lower value 0.969 | locus YHR027C, strain rpn1, stronger effect = lower value 0.929 | locus YHR030C, strain SLT2, stronger effect = lower value 0.955 | locus YHR079C, strain IRE1, stronger effect = lower value 0.955 | locus YHR142W, strain chs7, stronger effect = lower value 0.897 | locus YJL092W, strain hpr5, stronger effect = lower value 0.972 | locus YJL095W, strain BCK1 (second series), stronger effect = lower value 0.955 | locus YJL095W, strain BCK1, stronger effect = lower value 0.916 | locus YJL115W, strain asf1, stronger effect = lower value 0.951 | locus YJL129C, strain trk1, stronger effect = lower value 0.97 | locus YJL154C, strain vps35, stronger effect = lower value 0.939 | locus YJL164C, strain tpk1, stronger effect = lower value 0.957 | locus YJL166W, strain qcr8, stronger effect = lower value 0.955 | locus YJL187C, strain SWE1, stronger effect = lower value 0.951 | locus YJR066W, strain TOR1, stronger effect = lower value 0.92 | locus YKL160W, strain elf1, stronger effect = lower value 0.935 | locus YKR026C, strain gcn3, stronger effect = lower value 0.951 | locus YKR091W, strain srl3, stronger effect = lower value 0.951 | locus YLL001W, strain dnm1, stronger effect = lower value 0.979 | locus YLL041C, strain sdh2, stronger effect = lower value 0.967 | locus YLR027C, strain aat2, stronger effect = lower value 0.95 | locus YLR113W, strain HOG1, stronger effect = lower value 0.915 | locus YLR221C, strain rsa3, stronger effect = lower value 0.958 | locus YLR258W, strain gsy2, stronger effect = lower value 0.955 | locus YLR342W, strain FKS1, stronger effect = lower value 0.962 | locus YLR357W, strain rsc2, stronger effect = lower value 0.992 | locus YLR370C, strain arc18, stronger effect = lower value 0.918 | locus YLR384C, strain iki3, stronger effect = lower value 0.952 | locus YML120C, strain ndi1, stronger effect = lower value 0.934 | locus YMR125W, strain sto1, stronger effect = lower value 0.961 | locus YMR129W, stronger effect = lower value 0.954 | locus YMR205C, strain PFK2, stronger effect = lower value 0.973 | locus YMR231W, strain pep5, stronger effect = lower value 0.969 | locus YNL183C, strain NPR1, stronger effect = lower value 0.908 | locus YNL209W, strain ssb2, stronger effect = lower value 0.946 | locus YNL248C, strain rpa49, stronger effect = lower value 0.944 | locus YNL322C, strain KRE1 (second series), stronger effect = lower value 0.963 | locus YNR049C, strain mso1, stronger effect = lower value 0.944 | locus YOR001W, strain rrp6, stronger effect = lower value 0.95 | locus YOR080W, strain dia2, stronger effect = lower value 0.973 | locus YOR083W, strain WHI5, stronger effect = lower value 0.945 | locus YOR106W, strain vam3, stronger effect = lower value 0.905 | locus YOR231W, strain MKK1, stronger effect = lower value 0.946 | locus YOR265W, strain rbl2, stronger effect = lower value 0.955 | locus YOR290C, strain snf2, stronger effect = lower value 0.945 | locus YPL051W, strain arl3, stronger effect = lower value 0.932 | locus YPL240C, strain hsp82, stronger effect = lower value 0.965 | locus YPL256C, strain CLN2, stronger effect = lower value 0.961
